Assay results taken from the supplement of paper PMC11732987, “Enantioselective OTUD7B fragment discovery through chemoproteomics screening and high-throughput optimisation” (Communications Chemistry, 2025).

Columns and labels:
Assay in all cases: log2 ratio of Biotin-Ahx-Ub-VS probe labelling (fragment/DMSO); higher = less target engagement (more negative = stronger competition), active = hit call of the paper (q ≤ 0.05, log2 ratio ≤ -1)
Settings in all cases: compound concentration: 200 uM; treatment time: 3 h
USP19 = biological target: T1, USP19 (UniProt O94966)
T1 sequence (whole entry): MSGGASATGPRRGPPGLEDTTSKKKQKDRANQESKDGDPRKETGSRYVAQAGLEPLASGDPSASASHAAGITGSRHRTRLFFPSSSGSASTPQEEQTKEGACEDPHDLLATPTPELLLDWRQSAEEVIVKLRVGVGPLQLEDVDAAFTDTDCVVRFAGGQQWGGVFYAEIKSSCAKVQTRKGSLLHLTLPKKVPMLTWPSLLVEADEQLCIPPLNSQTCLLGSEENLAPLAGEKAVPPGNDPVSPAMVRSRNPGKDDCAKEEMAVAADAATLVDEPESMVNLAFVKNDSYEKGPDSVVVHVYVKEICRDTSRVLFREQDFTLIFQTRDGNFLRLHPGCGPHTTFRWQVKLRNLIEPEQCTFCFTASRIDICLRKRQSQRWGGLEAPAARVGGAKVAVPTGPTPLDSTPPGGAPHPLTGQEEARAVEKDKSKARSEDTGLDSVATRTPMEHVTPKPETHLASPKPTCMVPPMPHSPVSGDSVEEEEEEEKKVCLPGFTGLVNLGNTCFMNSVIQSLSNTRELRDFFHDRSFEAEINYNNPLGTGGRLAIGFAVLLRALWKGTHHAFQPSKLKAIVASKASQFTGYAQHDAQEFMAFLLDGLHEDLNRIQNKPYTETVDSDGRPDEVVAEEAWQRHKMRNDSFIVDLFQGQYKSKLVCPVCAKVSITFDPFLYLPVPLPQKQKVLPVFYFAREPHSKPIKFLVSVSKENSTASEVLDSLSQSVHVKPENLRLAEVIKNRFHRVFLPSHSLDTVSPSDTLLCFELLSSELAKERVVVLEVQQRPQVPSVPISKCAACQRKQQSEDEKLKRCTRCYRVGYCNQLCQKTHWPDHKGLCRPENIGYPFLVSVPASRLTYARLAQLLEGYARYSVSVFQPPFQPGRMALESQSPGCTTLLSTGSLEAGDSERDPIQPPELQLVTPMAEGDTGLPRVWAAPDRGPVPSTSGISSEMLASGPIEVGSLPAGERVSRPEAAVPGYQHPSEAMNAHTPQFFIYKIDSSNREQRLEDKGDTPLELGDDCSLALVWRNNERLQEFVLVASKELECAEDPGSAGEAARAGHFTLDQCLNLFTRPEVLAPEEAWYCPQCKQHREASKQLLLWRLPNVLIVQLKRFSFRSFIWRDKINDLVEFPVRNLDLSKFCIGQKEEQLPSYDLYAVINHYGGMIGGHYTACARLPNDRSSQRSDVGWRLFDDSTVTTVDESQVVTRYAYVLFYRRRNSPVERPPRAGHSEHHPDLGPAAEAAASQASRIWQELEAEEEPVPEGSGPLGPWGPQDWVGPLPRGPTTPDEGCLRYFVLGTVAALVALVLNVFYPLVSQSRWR
Procedure, shortened: (§1)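 Fragment (200 µM) or vehicle was incubated for 3 h with triplicate HEK293T lysate samples of 495 µg, which were then treated with Biotin-Ahx-Ub-VS at 0.5 µM final for 1 h. Labelled DUBs were enriched on NeutrAvidin, digested with LysC and trypsin, and analysed by diaPASEF LC-MS/MS. Values are average log2 fragment/vehicle ratios from an unpaired t-test on global-median-normalised Spectronaut label-free quantities, using proteins with ≥2 unique peptides.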

USP24 = USP24 (UniProt Q9UPU5)
Chain of USP24 (Q9UPU5 whole entry): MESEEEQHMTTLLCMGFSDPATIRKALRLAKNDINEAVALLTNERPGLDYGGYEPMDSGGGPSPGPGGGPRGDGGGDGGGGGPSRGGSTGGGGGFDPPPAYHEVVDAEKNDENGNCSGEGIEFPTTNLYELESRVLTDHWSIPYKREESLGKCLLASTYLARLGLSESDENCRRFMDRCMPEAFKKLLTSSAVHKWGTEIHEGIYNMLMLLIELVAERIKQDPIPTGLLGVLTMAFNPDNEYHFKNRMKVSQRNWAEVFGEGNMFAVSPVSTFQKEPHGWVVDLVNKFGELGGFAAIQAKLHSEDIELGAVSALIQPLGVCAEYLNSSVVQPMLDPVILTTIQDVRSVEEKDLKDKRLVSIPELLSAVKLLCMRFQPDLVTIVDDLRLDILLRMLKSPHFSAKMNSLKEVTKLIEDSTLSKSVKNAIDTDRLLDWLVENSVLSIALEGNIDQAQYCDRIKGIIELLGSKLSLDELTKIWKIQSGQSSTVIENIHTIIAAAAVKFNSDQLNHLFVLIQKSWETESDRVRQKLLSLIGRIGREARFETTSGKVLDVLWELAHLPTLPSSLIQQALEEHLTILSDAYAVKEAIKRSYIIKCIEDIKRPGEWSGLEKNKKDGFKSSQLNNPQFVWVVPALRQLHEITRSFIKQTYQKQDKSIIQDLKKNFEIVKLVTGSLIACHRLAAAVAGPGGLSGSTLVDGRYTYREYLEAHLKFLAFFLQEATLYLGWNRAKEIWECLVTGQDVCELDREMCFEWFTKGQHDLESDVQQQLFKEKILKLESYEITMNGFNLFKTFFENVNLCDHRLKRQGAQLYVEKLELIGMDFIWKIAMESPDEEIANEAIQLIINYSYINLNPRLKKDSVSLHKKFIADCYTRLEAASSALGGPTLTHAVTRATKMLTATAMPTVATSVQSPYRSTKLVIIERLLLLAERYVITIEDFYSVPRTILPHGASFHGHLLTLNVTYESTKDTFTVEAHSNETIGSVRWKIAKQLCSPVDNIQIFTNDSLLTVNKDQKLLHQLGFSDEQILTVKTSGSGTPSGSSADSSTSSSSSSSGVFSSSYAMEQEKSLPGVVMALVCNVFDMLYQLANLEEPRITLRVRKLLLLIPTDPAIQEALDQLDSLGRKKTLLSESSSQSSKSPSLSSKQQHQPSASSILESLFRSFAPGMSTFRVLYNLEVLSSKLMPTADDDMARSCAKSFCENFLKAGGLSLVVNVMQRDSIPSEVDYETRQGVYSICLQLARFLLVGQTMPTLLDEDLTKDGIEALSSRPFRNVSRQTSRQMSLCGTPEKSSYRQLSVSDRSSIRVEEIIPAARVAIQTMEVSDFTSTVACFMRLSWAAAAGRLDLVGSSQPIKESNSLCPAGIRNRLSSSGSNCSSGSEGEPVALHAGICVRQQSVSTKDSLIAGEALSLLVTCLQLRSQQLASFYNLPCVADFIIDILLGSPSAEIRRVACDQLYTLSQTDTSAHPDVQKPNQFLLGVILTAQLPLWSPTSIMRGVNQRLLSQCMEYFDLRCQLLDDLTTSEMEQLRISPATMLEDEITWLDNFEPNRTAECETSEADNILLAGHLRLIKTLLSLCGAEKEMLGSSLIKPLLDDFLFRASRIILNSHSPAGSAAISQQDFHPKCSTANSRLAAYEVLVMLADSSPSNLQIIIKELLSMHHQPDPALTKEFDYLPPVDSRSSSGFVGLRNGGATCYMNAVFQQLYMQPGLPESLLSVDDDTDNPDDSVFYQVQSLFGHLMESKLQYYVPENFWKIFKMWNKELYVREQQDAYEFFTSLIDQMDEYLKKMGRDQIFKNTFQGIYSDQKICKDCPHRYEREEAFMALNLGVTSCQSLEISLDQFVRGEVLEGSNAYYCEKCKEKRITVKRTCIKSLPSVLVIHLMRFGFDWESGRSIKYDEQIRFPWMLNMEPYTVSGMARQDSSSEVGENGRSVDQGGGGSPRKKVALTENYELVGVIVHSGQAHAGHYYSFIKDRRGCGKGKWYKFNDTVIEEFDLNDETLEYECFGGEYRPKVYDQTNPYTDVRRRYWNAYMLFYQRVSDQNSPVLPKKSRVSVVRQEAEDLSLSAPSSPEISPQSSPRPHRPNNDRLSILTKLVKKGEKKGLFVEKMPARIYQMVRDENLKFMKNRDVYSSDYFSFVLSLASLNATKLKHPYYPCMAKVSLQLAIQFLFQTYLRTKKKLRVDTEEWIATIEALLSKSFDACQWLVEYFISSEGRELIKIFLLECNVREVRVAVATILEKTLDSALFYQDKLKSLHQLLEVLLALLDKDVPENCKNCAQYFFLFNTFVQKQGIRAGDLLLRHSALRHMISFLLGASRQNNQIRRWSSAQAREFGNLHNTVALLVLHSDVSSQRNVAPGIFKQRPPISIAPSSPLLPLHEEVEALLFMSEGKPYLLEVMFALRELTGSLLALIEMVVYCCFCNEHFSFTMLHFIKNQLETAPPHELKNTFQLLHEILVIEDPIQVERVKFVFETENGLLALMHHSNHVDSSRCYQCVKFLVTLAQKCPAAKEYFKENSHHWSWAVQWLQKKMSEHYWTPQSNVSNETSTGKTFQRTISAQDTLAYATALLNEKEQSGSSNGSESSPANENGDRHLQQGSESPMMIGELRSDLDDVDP
Procedure, shortened: as §1

USP25 = biological target: T2, USP25 (UniProt Q9UHP3)
T2 sequence (whole entry): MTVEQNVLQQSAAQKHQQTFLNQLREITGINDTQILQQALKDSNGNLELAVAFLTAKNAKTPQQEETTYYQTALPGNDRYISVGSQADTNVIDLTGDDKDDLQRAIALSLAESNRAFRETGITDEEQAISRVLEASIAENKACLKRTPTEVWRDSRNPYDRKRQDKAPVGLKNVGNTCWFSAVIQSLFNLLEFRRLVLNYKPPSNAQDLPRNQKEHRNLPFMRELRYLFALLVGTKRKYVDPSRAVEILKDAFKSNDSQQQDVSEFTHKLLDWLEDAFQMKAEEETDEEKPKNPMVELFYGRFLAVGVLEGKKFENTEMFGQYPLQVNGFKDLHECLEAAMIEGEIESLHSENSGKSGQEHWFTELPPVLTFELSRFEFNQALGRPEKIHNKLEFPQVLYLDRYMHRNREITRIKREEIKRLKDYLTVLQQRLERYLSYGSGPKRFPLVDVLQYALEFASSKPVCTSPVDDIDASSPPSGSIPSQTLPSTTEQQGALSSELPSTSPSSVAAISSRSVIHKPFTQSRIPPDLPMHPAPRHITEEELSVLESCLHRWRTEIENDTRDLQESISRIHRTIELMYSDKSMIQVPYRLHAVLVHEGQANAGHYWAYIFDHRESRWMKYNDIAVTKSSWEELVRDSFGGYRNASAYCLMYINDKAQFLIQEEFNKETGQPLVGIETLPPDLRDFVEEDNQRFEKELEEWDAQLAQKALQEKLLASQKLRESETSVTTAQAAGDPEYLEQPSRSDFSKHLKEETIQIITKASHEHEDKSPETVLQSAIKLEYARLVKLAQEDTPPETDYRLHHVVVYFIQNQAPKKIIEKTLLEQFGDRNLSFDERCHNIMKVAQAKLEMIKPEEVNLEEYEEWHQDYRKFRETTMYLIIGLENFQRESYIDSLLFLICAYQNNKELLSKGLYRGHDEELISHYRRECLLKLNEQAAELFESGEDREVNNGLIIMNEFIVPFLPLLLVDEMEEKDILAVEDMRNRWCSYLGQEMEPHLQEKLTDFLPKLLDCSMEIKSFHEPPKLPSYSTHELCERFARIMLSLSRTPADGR
Procedure, shortened: as §1

USP28 = biological target: T3, USP28 (UniProt Q96RU2)
T3 sequence (whole entry): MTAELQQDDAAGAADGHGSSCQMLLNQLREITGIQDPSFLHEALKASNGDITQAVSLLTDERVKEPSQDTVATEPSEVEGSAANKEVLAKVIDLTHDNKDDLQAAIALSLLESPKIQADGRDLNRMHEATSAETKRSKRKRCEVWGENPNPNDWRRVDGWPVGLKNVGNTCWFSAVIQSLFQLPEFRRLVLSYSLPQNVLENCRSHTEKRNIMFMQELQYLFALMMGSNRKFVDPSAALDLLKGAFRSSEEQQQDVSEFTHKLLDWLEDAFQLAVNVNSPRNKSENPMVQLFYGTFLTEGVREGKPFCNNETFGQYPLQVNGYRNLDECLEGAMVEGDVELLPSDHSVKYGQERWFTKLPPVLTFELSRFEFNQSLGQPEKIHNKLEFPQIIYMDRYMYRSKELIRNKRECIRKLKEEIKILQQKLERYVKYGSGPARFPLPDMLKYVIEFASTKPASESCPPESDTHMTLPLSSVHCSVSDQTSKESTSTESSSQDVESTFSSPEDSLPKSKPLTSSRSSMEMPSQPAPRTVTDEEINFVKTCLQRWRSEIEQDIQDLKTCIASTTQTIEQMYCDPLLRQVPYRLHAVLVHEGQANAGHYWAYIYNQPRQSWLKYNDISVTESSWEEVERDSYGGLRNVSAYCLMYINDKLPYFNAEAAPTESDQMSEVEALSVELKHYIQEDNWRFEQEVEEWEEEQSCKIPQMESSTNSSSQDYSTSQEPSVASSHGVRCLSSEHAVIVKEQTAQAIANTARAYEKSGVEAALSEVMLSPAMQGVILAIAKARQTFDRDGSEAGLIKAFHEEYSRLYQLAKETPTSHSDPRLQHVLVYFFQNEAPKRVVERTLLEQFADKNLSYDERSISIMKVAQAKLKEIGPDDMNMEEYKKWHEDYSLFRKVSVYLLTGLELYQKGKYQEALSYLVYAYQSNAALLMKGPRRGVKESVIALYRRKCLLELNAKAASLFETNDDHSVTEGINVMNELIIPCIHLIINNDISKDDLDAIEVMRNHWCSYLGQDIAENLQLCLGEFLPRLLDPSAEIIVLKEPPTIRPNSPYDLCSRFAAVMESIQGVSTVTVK
Procedure, shortened: as §1

Measured: log2 ratio of Biotin-Ahx-Ub-VS probe labelling

Cc1ccc(CNC(=O)CCl)nc1C.Cl
inactive: USP19 -0.0635 | USP24 -0.467 | USP25 -0.436 | USP28 -0.456
